Compound activity from PubChem.
An excerpt weighted towards active compounds, which were near 6.4% of everything screened.
RORgamma inh – ROR gamma (mouse) transcription inhibition. P51450. Drosophila S2 Gal4-RORgamma UAS-luciferase reporter, 20 h. Potency, µM (top dose mostly 53.6 µM), without a hit: at the top dose activity change, negative = inhibition, usual class: inhibitors. hit rate 5.4% among 310,000; further: nearly all actives have a fitted effect of over 60% in size
Target sequence (P51450 whole entry, looked up, the tested form may be a part): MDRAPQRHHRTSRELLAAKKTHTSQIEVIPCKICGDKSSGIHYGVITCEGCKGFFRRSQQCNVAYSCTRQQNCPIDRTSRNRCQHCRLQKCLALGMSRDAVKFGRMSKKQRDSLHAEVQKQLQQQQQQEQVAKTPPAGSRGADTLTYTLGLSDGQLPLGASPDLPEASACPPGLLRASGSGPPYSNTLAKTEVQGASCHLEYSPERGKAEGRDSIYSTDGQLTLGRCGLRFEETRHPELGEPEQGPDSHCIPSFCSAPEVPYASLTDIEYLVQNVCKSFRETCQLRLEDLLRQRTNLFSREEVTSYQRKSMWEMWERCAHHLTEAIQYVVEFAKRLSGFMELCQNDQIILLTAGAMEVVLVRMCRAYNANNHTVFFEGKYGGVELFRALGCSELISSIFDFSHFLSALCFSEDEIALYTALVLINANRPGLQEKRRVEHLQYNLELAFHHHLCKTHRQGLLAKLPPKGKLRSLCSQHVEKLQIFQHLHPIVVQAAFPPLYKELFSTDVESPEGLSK
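In this cell-based reporter format, copper sulfate (700 uM final) drives Gal4–ROR gamma fusion expression from a metallothionein promoter in Drosophila Schneider cells; compounds preincubated 1 hr, reporter read after 20 hr at ambient temperature.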
KinaseGlo FLuc – blocks Kinase-Glo luciferase, a counter-screen artifact. Q27757. Kinase-Glo luciferase, ATP luminescence, 8 min. Potency, µM (series often up to 38.3 µM), without a hit: at the highest dose activity change, negative = inhibition, usual class: inhibitors. hit rate 0.28% among 200,000; further: nearly all actives have a fitted effect of over 60% in size
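Compounds were added to a substrate mix at pH 7.2 (50 mM imidazole, 10 uM ATP, within the enzyme's linear range), followed by Kinase-Glo detection reagent; luminescence was measured after 8 minutes at ambient temperature.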
Gal4-VP16 FLuc – counter-screen for ROR gamma inhibitors: Gal4-VP16 reporter | hit rate 3.5% among 310,000 | AID 2546 | Drosophila S2 Gal4-VP16 UAS-luciferase, luminescence, 20 h | Potency, µM (highest dose often 53.6 µM), inactives show top-dose activity, negative = inhibition, actives largely listed as inhibitors;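 further: Gal4-VP16 expression switched on by copper sulfate through the metallothionein promoter; nearly all actives have a fitted effect of over 50% in size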
Active calls of the source: *; ? = inconclusive; . = not tested or not shown; [ ] = another dose, or the depositor's remark. The call rests on the fitted dose curve; in most records, active means well fitted curve in the direction sought with a large enough effect; inconclusive means small, poorly fitted or top-dose-only effect, or another doubt; inactive means no such curve, though single readings can be large; an effect the other way counts as inactive or inconclusive. On the % scale 0 is the no-effect control and ±100 the full control effect; potency means the concentration at half of the fitted maximal effect.

SMILES	RORgamma inh	KinaseGlo FLuc	Gal4-VP16 FLuc
CCNC(=S)NNC(=O)c1ccccc1Cl	3.2µM*	3%	14µM*
COc1ccc(OCC(=O)N(Cc2ccco2)C2CCS(=O)(=O)C2)cc1 (centres undefined)	25%	.	-9%
CCN(CC)CC[n+]1ccc2c(C)c3[nH]c4ccc(O)cc4c3c(C)c2c1	.	-9%[7.66 µM]	.
COc1cc(/C=N/NC(=O)c2sc3nc(C)cc(C)c3c2N)ccc1O	0%	.	2%
S=c1[nH]c(-c2ccc(Br)cc2)cn1CCc1ccccc1	6.3µM*	0%	20%[10 µM]
Cc1ccccc1NC(=S)NNC(=O)c1ccncc1	10µM*	-5%	-4%
CSc1c(C#N)sc(=S)n1-c1ccc(C)cc1	24%	7%	-14%
CC(C)NC(=O)COC(=O)C1CSC2(c3ccc(Br)cc3)CCC(=O)N12 (centres undefined)	-28%	6%	1%
O=C(c1ccc2c(=O)n(C3CCCC3)c(=S)[nH]c2c1)N1CCN(C2CCCCC2)CC1	-42%	-1%	1%
Cc1cc(C)c(NC(=O)C(=O)NCc2ccco2)c(C)c1	2%	-1%	7%
CCc1nnc(NC(=O)c2ccc(S(=O)(=O)N(CCOC)CCOC)cc2)s1	1%	-2%	16%
C/C(=N\Nc1nccnc1Cl)c1ccc(O)cc1	11%	.	8%
CCOc1ccc(NC(=O)C(C)NS(=O)(=O)c2ccc(NC(C)=O)cc2)cc1 (centres undefined)	-14%	3%	5%
Cc1ccc(C)c2nc3sc(C(=O)N4CCOCC4)c(N)c3cc12	31%	-5%	-12%
Cc1cccc(C(=O)Nc2cccc3c2CCCC3)c1	3%	.	-12%
O=C(N/N=C/c1ccc(Cl)cc1Cl)c1ccncc1	-27%	.	-14%
S=c1[nH]cc(-c2ccc(Cl)cc2)n1Cc1ccccc1	2.5µM*	.	2.8µM*
Fc1cccc(/C=N/Nc2nc3ccccc3[nH]2)c1	10µM*	-4%	?
CC/C=C\C/C=C\C/C=C\C/C=C\C/C=C\C/C=C\CCC(=O)O[C@H](COCCCCCCCCCCCCCCCC)COP(=O)([O-])OCC[N+](C)(C)C	1%	-1%	-3%
Cc1cccc(NC(=S)N(c2ccccc2)C(C)C)c1C	14µM*	.	25µM*
Cc1ccc(NC(=S)Nc2cccc3ccccc23)cc1F	11µM*	.	7.9µM*
CC(C)c1nc(N(C)S(C)(=O)=O)nc(-c2ccc(F)cc2)c1/C=C/C(O)CC(O)CC(=O)O (centres undefined)	-4%	-2%	0%
O=C(O)[C@H](C1NCCS1)N1Cc2ccccc2C1 (some centres undefined)	.	0%[7.66 µM]	.
O=C(O)c1cc2ccc3cccc4ccc(c1)c2c34	2%	.	-5%
O=C(O)c1cccc(COc2ccccc2Cl)c1	24%	?	1.1µM*
SMILES	RORgamma inh	KinaseGlo FLuc	Gal4-VP16 FLuc
COc1cc2c(cc1OC)C(C)=NC1(CCCCC1)C2	1%	.	-4%
CCOc1ccc(Cn2c3ccc(OC)cc3c3nc4ccccc4nc32)cc1OC	13µM*	0%	?
COc1ccccc1NC(=S)N(CCN1CCCCCC1)Cc1cccs1	14µM*	1%	-15%[10 µM]
O=C(N/N=C/c1ccc(Br)o1)c1cc([N+](=O)[O-])cc([N+](=O)[O-])c1	1.6µM*	-1%	4.5µM*
CCc1nnc(NC(=O)c2ccc(OC)cc2)s1	7.9µM*	-4%	-22%[10 µM]
Cc1ccc2c(c1)N(C(=O)CCC(=O)N1CCC(C(N)=O)CC1)CCO2	-23%	.	-4%
C[N+](C)(C)CC(=O)N/N=C/c1c2ccccc2cc2ccccc12	-10%	.	-4%
CC(=O)Nc1ccc(Nc2cc(C)nc3c(-c4ccc(Cl)cc4)c(C)nn23)cc1	11µM*	5%	7.1µM*
Cc1cccc(NC(=S)Nc2ccccn2)c1	0.5µM*	.	6.3µM*
O=C(Nc1nccs1)c1cccc(NC(=O)C2CC2)c1	36%	0%	4%
COC(=O)c1ccc(-n2c(C)cc(C(=O)CSc3cccc[n+]3[O-])c2C)cc1	21%	1%	0%
CCCN1CNC(=S)N(c2cc(C)ccc2C)C1	13µM*	4%	11µM*
CC(C)CC(=O)NC(=S)Nc1ccc(N2CCOCC2)cc1	28µM*	-4%	?
COc1ccc(C(=O)N/C(=C/c2ccccc2F)C(=O)NCCN2CCOCC2)cc1OC	-4%	.	0%
COc1ccc(OC)c(NC(=O)C(=O)N/N=C(\C)CC(=O)Nc2ccc(Cl)cn2)c1	5%	.	0%
CNC(=S)N(Cc1ccc(Cl)cc1)Cc1cccs1	-17%	.	7%
O=C1NCCN(Cc2ccoc2)C1CC(=O)N(CCO)Cc1ccccc1 (centres undefined)	-14%	1%	3%
C=C(C)Cn1c(-c2ccccc2)nc2ccccc21	14µM*	1%	?
Cc1cc(C(=O)CN2C(=O)C3CC=CCC3C2=O)c(C)n1-c1ccccc1 (centres undefined)	?	-6%	13µM*
Cc1ccc(C2/C(=C(\O)c3ccc4c(c3)OCCO4)C(=O)C(=O)N2CC2CCCO2)cc1 (centres undefined)	3%	.	-8%
O=c1[nH]c2sc3c(c2c2nncn12)CCCC3	4%	3%	-9%
c1ccc(Nc2cc(-c3ccccc3)nc3ncnn23)cc1	16µM*	-3%	?
CS(=O)(=O)Nc1ccc(C2=NN(C(=O)c3cccc(F)c3)C(c3cccs3)C2)cc1 (centres undefined)	-26%	.	-5%
N#CC1=C(S)N=C(N)C(c2nc(-c3ccccc3)cs2)C12CCCCC2 (centres undefined)	10µM*	-2%	?
COc1ccc(Cl)cc1S(=O)(=O)Nc1ncn[nH]1	-23%	.	-9%
SMILES	RORgamma inh	KinaseGlo FLuc	Gal4-VP16 FLuc
CCCNC(=S)NNC(=O)c1cc(-c2cccnc2)nc2ccccc12	?	.	-11%
O=C(Nc1nnc(CC2=CCCCC2)s1)c1cccs1	?	0%	?
COc1ccc(-c2cn(-c3ccc(C)c(Cl)c3)c(=S)[nH]2)cc1OC	?	.	10µM*
Cc1ccc(NC(=O)CSc2nnc(-c3n[nH]c4ccccc34)n2-c2ccccc2)c(C)c1	?	0%	-10%
Cc1cc(C)nc(N/N=C/c2ccccc2OCC(=O)O)n1	-24%	.	-6%
CCc1nc2ccccc2n1Cc1ccc(OC)c(OC)c1	-26%	-1%	-10%
Cc1cc(C)nc(N/N=C/c2cc3c(cc2[N+](=O)[O-])OCO3)n1	31%	0%	-2%
S=C(Nc1ccc(Br)cc1Cl)NN1CCOCC1	3.5µM*	-1%	18µM*
CCOc1ccc2c(c1)C(N(CCN1CCOCC1)C(=S)Nc1ccccc1OC)CC(C)(C)O2 (centres undefined)	16µM*	0%	?
COc1ccc([C@]23Cc4cc(OC)c(OC)cc4C(O2)c2c(cc(C)n(Cc4ccccc4)c2=O)O3)cc1	5%[10 µM]	.	?
Cc1cc2cc(C(c3nnnn3Cc3ccco3)N3CCCCC3)c(=O)[nH]c2cc1C (centres undefined)	-1%	-2%	14%
Cc1ccc(NC(=S)N2CCN(c3ccccn3)CC2)cc1C	?	.	13µM*
COc1ccc(OCC(=O)N/N=C/C=C/c2ccccc2)cc1	-12%	-5%	-5%
Cc1ccc(C)n1-c1ccc(C(=O)NN=C2CCCC2)cc1	-9%	4%	29%
Brc1cc2c(cc1/C=N/Nc1nc(N3CCCCC3)nc(N3CCCCC3)n1)OCO2	1.8µM*	-2%	-6%
COc1ccc(NC(=O)CC2CC3CCC2C3)cn1 (centres undefined)	15%	-1%	-13%
